Assay results reported in PubChem BioAssay (EPA / NIEHS).
Active and inactive are the calls of the source. Rule for the calls: active = hit-call score of the fitted dose curve at least 0.9, where 1 is the maximum; inactive = score below 0.9.

Tests used:
[1] = read-out: Intercellular Adhesion Molecule 1 (ICAM1), ICAM1 (gene 3383); experiment: BSK_3C_ICAM1: BioMAP Diversity Plus: 3C Assay for Intercellular Adhesion Molecule 1 (ICAM1) Biomarker Activity (AID 2283003); conditions: primary human endothelial cells (HUVEC); actives raise or lower the signal
Summary of the method: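 Primary human umbilical vein endothelial cells in the BioMAP 3C system were exposed to chemicals for 24 h, then ICAM-1 was quantified by ELISA. Activity was fitted bidirectionally against the DMSO negative control baseline.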

[2] = BSK_3C_Proliferation: Cell Proliferation Assessment in the BioMAP Diversity Plus: 3C Assay (AID 2283006); conditions: primary human endothelial cells (HUVEC);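 for AC50: potency may reflect either rise or fall in cell number versus DMSO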
Summary of the method: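 Human umbilical vein endothelial cells were grown sub-confluent and exposed to chemical for 48 h, then fixed with 10% TCA and stained with 0.1% sulforhodamine B; absorbance at 560 nm gave relative cell number, fitted bidirectionally against DMSO baseline.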

[3] = read-out: E-selectin (Homo sapiens) (UniProt P16581); experiment: BSK_3C_Eselectin: BioMAP Diversity Plus: 3C Assay for Eselectin Biomarker Activity (AID 2283015); conditions: primary human endothelial cells (HUVEC); actives raise or lower the signal;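 for outcome: cell surface E-selectin protein quantified by ELISA 24 h after dosing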
Summary of the method: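 Primary human umbilical vein endothelial cells (3C system) were dosed with chemical and cell-surface E-selectin measured by ELISA 24 h later. Bidirectional curve fitting used DMSO as negative control and baseline.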

[4] = read-out: Matrix Metallopeptidase 1 (MMP1), MMP1 (gene 4312); experiment: BSK_BE3C_MMP1: BioMAP Diversity Plus: BE3C Assay for Matrix Metallopeptidase 1 (MMP1) Biomarker Activity (AID 2283024); conditions: primary human bronchial epithelial cells; actives raise or lower the signal
Summary of the method: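 Primary human bronchial epithelial cells were dosed with test chemicals, and MMP1 levels were measured by ELISA 24 h later. Data were fitted bidirectionally against DMSO as the negative control and activity baseline.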

[5] = BSK_BE3C_SRB: Viability Assessment in the BioMAP Diversity Plus: BE3C Assay (AID 2283028); conditions: primary human bronchial epithelial cells;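 for AC50: fitted both ways so AC50 may mark signal gain or loss versus DMSO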
Summary of the method: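 Human primary bronchial epithelial cells were exposed to test chemicals for 24 h. Total protein in parallel cultures was then measured by staining with 0.1% sulforhodamine B after 10% TCA fixation, with absorbance read at 560 nm. Activity was fitted bidirectionally against DMSO.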

[6] = read-out: Thrombomodulin, THBD (gene 7056); experiment: BSK_3C_Thrombomodulin: BioMAP Diversity Plus: 3C Assay for Thrombomodulin Biomarker Activity (AID 2283029); conditions: primary human endothelial cells (HUVEC); actives raise or lower the signal
Summary of the method: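 Primary human umbilical vein endothelial cells (3C system) were exposed to chemical for 24 h, then thrombomodulin levels were measured by ELISA. Activity was fitted bidirectionally against the DMSO negative control as baseline.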

[7] = read-out: Human Leukocyte Antigen - DR isotype (HLADR), HLA-DRA (gene 3122); experiment: BSK_BE3C_HLADR: BioMAP Diversity Plus: BE3C Assay for Human Leukocyte Antigen - DR isotype (HLADR) Biomarker Activity (AID 2283032); conditions: primary human bronchial epithelial cells; actives raise or lower the signal
Summary of the method: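 Human primary bronchial epithelial cells in the BE3C system were exposed to chemicals for 24 h, after which HLA-DR levels were quantified by ELISA. Activity was fitted bidirectionally, gain or loss of signal, against DMSO as negative control and baseline.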

[8] = read-out: Vascular cell adhesion molecule 1 (VCAM1), VCAM1 (gene 7412); experiment: BSK_4H_VCAM1: BioMAP Diversity Plus: 4H Assay for Vascular cell adhesion molecule 1 (VCAM1) Biomarker Activity (AID 2283033); conditions: primary human endothelial cells (HUVEC); actives raise or lower the signal;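 for outcome: cell-surface VCAM-1 protein measured by ELISA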
Summary of the method: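 Primary human umbilical vein endothelial cells were exposed to chemicals for 24 h, after which VCAM-1 was quantified by ELISA. Responses were fitted bidirectionally against DMSO as negative control and activity baseline.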

[9] = read-out: Interferon-gamma inducible Protein 10 (IP10), CXCL10 (gene 3627); experiment: BSK_BE3C_IP10: BioMAP Diversity Plus: BE3C Assay for Interferon-gamma inducible Protein 10 (IP10) Biomarker Activity (AID 2283034); conditions: primary human bronchial epithelial cells; actives raise or lower the signal
Summary of the method: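 Human primary bronchial epithelial cells were exposed to chemicals for 24 hours, after which IP-10 levels were measured by ELISA. Data were fitted bidirectionally against DMSO, which served as the negative control and activity baseline.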

[10] = read-out: Urokinase-type plasminogen activator receptor (uPAR), PLAUR (gene 5329); experiment: BSK_BE3C_uPAR: BioMAP Diversity Plus: BE3C Assay for Urokinase-type plasminogen activator receptor (uPAR) Biomarker Activity (AID 2283039); conditions: primary human bronchial epithelial cells; actives raise or lower the signal;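 note: uPAR protein level measured by ELISA on the cells; cells exposed to compound for one day before measurement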
Summary of the method: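 Primary human bronchial epithelial cells were dosed with chemical and harvested 24 h later; uPAR was quantified by ELISA. Activity was fitted bidirectionally against DMSO as negative control and baseline.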

[11] = read-out: Interleukin-6 (IL6), IL6 (gene 3569); experiment: BSK_CASM3C_IL6: BioMAP Diversity Plus: CASM3C Assay for Interleukin-6 (IL6) Biomarker Activity for (AID 2283040); conditions: primary human coronary artery smooth muscle cells; actives raise or lower the signal
[12] = read-out: Interleukin-8 (IL8), CXCL8 (gene 3576); experiment: BSK_CASM3C_IL8: BioMAP Diversity Plus: CASM3C Assay for Interleukin-8 (IL8) Biomarker Activity (AID 2283042); conditions: primary human coronary artery smooth muscle cells; actives raise or lower the signal;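 note: IL-8 protein level quantified by ELISA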
[13] = read-out: Human Leukocyte Antigen - DR isotype (HLADR), HLA-DRA (gene 3122); experiment: BSK_CASM3C_HLADR: BioMAP Diversity Plus: CASM3C Assay for Human Leukocyte Antigen - DR isotype (HLADR) Biomarker Activity (AID 2283043); conditions: primary human coronary artery smooth muscle cells; actives raise or lower the signal;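 note: cell-surface HLA-DR protein level quantified by ELISA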
[14] = read-out: Monocyte Chemoattractant Protein-1 (MCP1), CCL2 (gene 6347); experiment: BSK_CASM3C_MCP1: BioMAP Diversity Plus: CASM3C Assay for Monocyte Chemoattractant Protein-1 (MCP1) Biomarker Activity (AID 2283046); conditions: primary human coronary artery smooth muscle cells; actives raise or lower the signal;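 note: MCP-1 level quantified by ELISA 24 h after dosing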
[15] = BSK_CASM3C_Proliferation: Cell Proliferation Assessment in the BioMAP Diversity Plus: CASM3C Assay (AID 2283047); conditions: primary human coronary artery smooth muscle cells;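 note: sulforhodamine B total protein stain as relative cell number at 560 nm; sub-confluent cells exposed 48 h before staining; fitted both ways against DMSO so gain or loss of cell number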
[16] = read-out: serum amyloid A (SAA), SAA1 (gene 6288); experiment: BSK_CASM3C_SAA: BioMAP Diversity Plus: CASM3C Assay for serum amyloid A (SAA) Biomarker Activity (AID 2283049); conditions: primary human coronary artery smooth muscle cells; actives raise or lower the signal;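 note: SAA protein level quantified by ELISA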
[17] = read-out: Tissue Factor, F3 (gene 2152); experiment: BSK_CASM3C_TissueFactor: BioMAP Diversity Plus: CASM3C Assay for Tissue Factor Biomarker Activity (AID 2283052); conditions: primary human coronary artery smooth muscle cells; actives raise or lower the signal;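 note: cell surface tissue factor protein level read by ELISA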
[18] = read-out: Interferon-gamma inducible Protein 10 (IP10), CXCL10 (gene 3627); experiment: BSK_hDFCGF_IP10: BioMAP Diversity Plus: hDFCGF Assay for Interferon-gamma inducible Protein 10 (IP10) Biomarker Activity (AID 2283053); conditions: primary human foreskin fibroblasts; actives raise or lower the signal
Summary of the method: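 Human foreskin fibroblast primary cells (hDFCGF system) were dosed with chemical and assayed at 24 h; IP-10 measured by ELISA. Activity fitted bidirectionally relative to DMSO negative control as baseline.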

[19] = read-out: Urokinase-type plasminogen activator receptor (uPAR), PLAUR (gene 5329); experiment: BSK_CASM3C_uPAR: BioMAP Diversity Plus: CASM3C Assay for Urokinase-type plasminogen activator receptor (uPAR) Biomarker Activity (AID 2283054); conditions: primary human coronary artery smooth muscle cells; actives raise or lower the signal;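 note: cell-surface uPAR protein level quantified by ELISA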
[20] = read-out: Collagen III, COL3A1 (gene 1281); experiment: BSK_hDFCGF_CollagenIII: BioMAP Diversity Plus: hDFCGF Assay for Collagen III Biomarker Activity (AID 2283056); conditions: primary human foreskin fibroblasts; actives raise or lower the signal
Summary of the method: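 Human foreskin primary fibroblasts were exposed to test chemicals for 24 h, after which collagen III was quantified by ELISA. Activity was fitted bidirectionally against DMSO as negative control and baseline.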

Chain of E-selectin (Homo sapiens) (P16581 whole entry, looked up): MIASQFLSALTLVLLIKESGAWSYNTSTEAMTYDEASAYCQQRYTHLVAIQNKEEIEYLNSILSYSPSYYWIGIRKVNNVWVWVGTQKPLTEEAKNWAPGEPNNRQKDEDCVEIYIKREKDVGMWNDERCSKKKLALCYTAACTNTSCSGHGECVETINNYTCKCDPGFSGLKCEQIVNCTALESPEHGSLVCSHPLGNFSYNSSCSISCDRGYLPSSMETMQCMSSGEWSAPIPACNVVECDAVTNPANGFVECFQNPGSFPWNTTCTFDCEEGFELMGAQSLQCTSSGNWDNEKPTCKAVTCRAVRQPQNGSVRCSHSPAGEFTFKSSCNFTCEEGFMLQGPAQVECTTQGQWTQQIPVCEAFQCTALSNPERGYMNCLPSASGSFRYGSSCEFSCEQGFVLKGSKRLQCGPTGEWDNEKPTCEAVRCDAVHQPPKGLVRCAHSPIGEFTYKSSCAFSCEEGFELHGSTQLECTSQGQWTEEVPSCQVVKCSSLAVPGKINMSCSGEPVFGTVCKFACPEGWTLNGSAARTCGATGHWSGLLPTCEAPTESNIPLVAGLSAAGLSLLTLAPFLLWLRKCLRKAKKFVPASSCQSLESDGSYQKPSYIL

For `O=[N+]([O-])c1ccc(Cl)cc1`, the outcome [1] was “inactive”, the outcome [2] was “inactive” and the outcome [3] was “inactive”. For the same compound, the outcome [4] was “inactive”, the outcome [5] was “inactive” and the outcome [6] was “inactive”. For the same compound, the outcome [7] was “inactive”, the outcome [8] was “inactive” and the outcome [9] was “inactive”. The outcome [10] was “inactive”, the outcome [11] was “inactive” and the outcome [12] was “inactive”. The outcome [13] was “inactive”, the outcome [14] was “inactive” and the outcome [15] was “inactive”. For the same compound, the outcome [16] was “inactive”, the outcome [17] was “inactive” and the outcome [18] was “inactive”. The outcome [19] was “inactive” and the outcome [20] was “inactive”.
With `c1ccc(Nc2ccc3ccccc3c2)cc1` the AC50 [1] was 30.6 µM (active), the AC50 [2] was 23.6 µM (active) and the AC50 [3] was 13.8 µM (active). The outcome [4] was “inactive”, the AC50 [5] was 30 µM (active) and the outcome [6] was “inactive”. For the same compound, the AC50 [7] was 20 µM (active), the AC50 [8] was 29.5 µM (active) and the AC50 [9] was 20 µM (active). The outcome [10] was “inactive”, the outcome [11] was “inactive” and the outcome [12] was “inactive”. For the same compound, the outcome [13] was “inactive”, the outcome [14] was “inactive” and the AC50 [15] was 31.7 µM (active). For the same compound, the outcome [16] was “inactive”, the outcome [17] was “inactive” and the AC50 [18] was 36.2 µM (active). The outcome [19] was “inactive” and the AC50 [20] was 30.7 µM (active).
